Test results as given in the supplement of paper PMC10849652.
About 8,800 targets were measured; listed, in parts, are those with a hit and a random draw of the rest. About 0.5% of all pairs of compound and target were hits.

These targets were tested with CCn1c(C(=O)N(C2CC2)C2CC2)cc2c3c(ncn3C)c(Nc3cc(C)n(C)n3)nc21 (assay: log2 fold change, soluble protein after heating vs DMSO (PISA); higher = thermal stabilisation; K562 lysate, 10 uM; active = over 0.2 and 3.5 SD of the protein, either way, in both replicates (recomputed)).
Method in brief: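 Dounce homogenisation of K562 pellets in PBS pH 7.4 with 1 mM MgCl2 produced a crude extract, used at 1 mg/mL protein. Exposure to 10 μM compound lasted 30 min, and aliquots were then heated for 3 min across 48°C-58°C, pooled and brought to 0.5% NP-40 at 4°C. The supernatant after 21,000xg for 90 min was quantified by TMTpro 16plex LC-MS/MS with channel sums equalised. Duplicate values are given as log-two fold change in thermal stability relative to solvent controls.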

Sequence of UniProt Q12981 (Q12981 whole entry, looked up): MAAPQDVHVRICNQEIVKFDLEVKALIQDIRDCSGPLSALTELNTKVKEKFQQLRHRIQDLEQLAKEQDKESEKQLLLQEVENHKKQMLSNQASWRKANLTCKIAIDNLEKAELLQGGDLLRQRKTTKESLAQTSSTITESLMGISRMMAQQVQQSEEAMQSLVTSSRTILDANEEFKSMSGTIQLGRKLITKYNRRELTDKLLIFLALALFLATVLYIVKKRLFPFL
Sequence of UniProt Q5T9A4 (Q5T9A4 whole entry, looked up): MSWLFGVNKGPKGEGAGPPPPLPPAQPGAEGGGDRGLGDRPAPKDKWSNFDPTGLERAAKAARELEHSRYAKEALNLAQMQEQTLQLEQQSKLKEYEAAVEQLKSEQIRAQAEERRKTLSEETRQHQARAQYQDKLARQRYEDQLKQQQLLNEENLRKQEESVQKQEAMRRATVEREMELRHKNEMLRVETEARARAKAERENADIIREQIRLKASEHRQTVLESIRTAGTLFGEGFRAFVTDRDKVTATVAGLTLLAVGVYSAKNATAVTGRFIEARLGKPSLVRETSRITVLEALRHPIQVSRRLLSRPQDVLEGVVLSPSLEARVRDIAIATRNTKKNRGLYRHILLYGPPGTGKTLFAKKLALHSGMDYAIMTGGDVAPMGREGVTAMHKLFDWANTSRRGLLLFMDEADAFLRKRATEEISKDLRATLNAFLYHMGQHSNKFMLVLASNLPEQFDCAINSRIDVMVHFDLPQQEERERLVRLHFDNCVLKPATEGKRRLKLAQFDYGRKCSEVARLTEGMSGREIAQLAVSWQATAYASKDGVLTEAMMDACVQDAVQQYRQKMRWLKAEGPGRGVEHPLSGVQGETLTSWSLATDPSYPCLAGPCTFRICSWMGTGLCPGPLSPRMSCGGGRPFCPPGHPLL
Sequence of UniProt Q86WR0 (Q86WR0 whole entry, looked up): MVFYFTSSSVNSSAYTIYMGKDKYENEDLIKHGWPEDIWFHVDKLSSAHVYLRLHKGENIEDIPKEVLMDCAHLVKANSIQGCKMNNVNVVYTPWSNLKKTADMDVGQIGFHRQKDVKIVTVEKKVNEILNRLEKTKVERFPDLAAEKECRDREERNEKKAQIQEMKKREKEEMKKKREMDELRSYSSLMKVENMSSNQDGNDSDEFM
Sequence of UniProt O00311 (O00311 whole entry, looked up): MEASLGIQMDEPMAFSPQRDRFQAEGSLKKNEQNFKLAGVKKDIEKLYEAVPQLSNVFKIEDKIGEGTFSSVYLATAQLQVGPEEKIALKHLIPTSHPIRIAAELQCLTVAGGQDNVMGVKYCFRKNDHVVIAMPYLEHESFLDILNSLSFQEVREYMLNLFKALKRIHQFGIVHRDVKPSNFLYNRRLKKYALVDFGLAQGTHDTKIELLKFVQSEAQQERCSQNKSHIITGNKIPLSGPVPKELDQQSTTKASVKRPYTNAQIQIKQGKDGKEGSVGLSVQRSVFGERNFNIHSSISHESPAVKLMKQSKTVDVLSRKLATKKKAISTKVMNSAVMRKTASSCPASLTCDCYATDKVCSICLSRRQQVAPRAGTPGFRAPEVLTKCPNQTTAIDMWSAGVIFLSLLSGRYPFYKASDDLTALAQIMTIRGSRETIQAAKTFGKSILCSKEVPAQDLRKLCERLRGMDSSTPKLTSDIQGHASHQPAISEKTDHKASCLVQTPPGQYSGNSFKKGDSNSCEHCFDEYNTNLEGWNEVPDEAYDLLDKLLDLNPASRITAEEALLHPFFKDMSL
Sequence of UniProt O00748 (O00748 whole entry, looked up): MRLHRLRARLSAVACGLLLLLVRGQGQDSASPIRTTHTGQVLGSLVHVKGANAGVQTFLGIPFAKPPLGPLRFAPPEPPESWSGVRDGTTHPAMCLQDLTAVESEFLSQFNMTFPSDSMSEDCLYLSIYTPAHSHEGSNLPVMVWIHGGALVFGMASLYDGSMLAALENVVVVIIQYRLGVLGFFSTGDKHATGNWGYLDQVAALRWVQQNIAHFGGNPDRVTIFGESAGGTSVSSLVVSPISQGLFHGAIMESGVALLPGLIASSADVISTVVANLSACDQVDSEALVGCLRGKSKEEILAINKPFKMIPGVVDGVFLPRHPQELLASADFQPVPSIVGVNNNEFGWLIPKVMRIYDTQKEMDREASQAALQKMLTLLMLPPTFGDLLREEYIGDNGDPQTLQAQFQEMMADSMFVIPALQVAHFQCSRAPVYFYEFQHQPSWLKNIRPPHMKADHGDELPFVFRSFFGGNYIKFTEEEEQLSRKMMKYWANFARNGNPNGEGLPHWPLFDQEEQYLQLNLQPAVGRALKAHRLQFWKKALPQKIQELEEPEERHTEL
Sequence of UniProt P49918 (P49918 whole entry, looked up): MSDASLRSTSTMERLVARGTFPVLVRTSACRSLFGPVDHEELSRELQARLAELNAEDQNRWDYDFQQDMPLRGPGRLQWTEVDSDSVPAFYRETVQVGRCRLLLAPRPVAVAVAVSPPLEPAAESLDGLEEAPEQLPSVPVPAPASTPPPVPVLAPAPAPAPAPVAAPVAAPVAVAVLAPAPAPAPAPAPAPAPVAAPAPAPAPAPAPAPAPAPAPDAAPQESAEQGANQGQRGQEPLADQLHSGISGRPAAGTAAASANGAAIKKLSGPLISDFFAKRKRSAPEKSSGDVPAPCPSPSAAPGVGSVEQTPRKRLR
Sequence of UniProt O75143 (O75143 whole entry, looked up): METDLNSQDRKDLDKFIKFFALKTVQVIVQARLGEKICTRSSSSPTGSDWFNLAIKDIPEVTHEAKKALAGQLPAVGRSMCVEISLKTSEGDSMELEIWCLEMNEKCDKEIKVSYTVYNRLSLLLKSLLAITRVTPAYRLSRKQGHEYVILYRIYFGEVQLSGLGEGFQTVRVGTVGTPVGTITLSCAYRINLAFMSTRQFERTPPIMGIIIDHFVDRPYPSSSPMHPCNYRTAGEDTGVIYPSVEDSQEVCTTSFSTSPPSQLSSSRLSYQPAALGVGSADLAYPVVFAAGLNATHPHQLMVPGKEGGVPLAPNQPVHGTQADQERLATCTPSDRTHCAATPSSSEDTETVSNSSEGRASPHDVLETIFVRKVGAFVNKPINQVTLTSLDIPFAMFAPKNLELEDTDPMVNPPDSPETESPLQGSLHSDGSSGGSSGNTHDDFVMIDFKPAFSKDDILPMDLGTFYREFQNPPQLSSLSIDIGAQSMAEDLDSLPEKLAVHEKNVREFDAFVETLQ
Sequence of UniProt Q13555 (Q13555 whole entry, looked up): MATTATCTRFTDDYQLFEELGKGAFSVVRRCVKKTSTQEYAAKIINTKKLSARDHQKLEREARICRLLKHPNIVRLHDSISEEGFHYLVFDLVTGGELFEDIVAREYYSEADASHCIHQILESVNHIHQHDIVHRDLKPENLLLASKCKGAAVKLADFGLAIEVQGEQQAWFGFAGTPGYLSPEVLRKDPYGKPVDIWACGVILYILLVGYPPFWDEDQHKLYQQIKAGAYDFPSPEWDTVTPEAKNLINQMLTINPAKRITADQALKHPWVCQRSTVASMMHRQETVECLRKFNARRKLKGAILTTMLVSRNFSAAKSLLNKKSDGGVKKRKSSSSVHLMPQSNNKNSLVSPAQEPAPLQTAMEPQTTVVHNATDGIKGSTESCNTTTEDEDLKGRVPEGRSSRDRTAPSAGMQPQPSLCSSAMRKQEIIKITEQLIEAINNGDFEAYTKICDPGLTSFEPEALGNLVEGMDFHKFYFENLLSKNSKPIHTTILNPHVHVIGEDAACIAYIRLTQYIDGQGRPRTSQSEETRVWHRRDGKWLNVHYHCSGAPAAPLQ
Sequence of UniProt Q8IWY9 (Q8IWY9 whole entry, looked up): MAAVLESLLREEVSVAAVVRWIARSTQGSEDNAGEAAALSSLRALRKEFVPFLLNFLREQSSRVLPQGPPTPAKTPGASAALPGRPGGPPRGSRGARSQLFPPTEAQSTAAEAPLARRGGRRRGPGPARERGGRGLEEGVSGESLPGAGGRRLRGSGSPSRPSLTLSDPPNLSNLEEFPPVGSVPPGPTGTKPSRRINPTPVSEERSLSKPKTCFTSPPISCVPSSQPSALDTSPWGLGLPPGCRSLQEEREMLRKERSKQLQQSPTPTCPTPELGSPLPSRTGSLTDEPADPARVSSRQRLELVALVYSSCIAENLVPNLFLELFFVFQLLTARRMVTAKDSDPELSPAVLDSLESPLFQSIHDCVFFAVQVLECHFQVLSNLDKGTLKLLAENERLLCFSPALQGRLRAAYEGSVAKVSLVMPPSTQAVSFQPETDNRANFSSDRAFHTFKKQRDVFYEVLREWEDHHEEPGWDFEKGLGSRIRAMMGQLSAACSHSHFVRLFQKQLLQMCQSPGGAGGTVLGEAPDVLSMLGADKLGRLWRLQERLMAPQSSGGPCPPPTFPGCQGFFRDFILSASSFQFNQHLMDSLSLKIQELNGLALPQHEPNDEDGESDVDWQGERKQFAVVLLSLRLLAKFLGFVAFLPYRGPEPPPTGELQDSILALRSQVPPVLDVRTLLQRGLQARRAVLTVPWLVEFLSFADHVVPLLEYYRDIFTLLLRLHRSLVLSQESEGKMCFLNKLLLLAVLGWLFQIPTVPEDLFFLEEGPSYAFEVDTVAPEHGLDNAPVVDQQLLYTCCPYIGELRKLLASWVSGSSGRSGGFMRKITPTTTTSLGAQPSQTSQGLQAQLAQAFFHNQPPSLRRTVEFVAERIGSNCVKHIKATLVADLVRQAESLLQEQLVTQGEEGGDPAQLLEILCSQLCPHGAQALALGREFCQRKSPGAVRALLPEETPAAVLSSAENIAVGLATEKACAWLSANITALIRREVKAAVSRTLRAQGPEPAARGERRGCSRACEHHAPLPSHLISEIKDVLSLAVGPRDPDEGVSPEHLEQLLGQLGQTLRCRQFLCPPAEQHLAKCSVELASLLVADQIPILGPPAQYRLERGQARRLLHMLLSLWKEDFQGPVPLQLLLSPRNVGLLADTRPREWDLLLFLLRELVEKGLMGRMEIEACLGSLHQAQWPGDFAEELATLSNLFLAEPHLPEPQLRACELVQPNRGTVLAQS

log2 fold change, inactive:
CARD9 (UniProt Q9H257) 0.011
ATG13 isoform 2 (UniProt O75143) 0.015
CCDC25 (UniProt Q86WR0) -0.023
CCPG1 isoform 5 (UniProt Q9ULG6) 0.071
BRAF (UniProt P15056) -0.023
CALB2 (UniProt P22676) 0.023
CES2 isoform 4 (UniProt O00748) -0.046
CCDC47 (UniProt Q96A33) 0.018
CCNB2 (UniProt O95067) -0.059
ATP2B4 (UniProt P23634) -0.019
CDKN1C (UniProt P49918) 0.019
ATAD3B (UniProt Q5T9A4) 0.014
CEP76 (UniProt Q8TAP6) -0.026
CDK13 (UniProt Q14004) 0.106
C2CD5 isoform 3 (UniProt Q86YS7) -0.069
CDAN1 (UniProt Q8IWY9) 0.031
ATRIP (UniProt Q8WXE1) -0.013
CAMK2G isoform 8 (UniProt Q13555) -0.079
CDC16 (UniProt Q13042) 0.043
CDC7 (UniProt O00311) -0.003
BNIP1 (UniProt Q12981) -0.013
CAD (UniProt P27708) 0.012
CFDP1 (UniProt Q9UEE9) -0.015
